About 1,000 (0.29%) of roughly 340,000 compounds were called active. No stated cut-off is given here; in the data, inconclusive means inhibition above about 27% without an active follow-up result; inactive means below that. Not all results are given here. Entries with a potency or affinity are not part of this list.

The assay is described as follows: NS1A inhibition, H1N1 influenza, cell based functional assay (AID 504329). The following applies: percent inhibition, at 12.5 µM, active compounds read high.
For `NCC(c1ccc(Cl)cc1Cl)c1c[nH]c2ccccc12` (configuration not stated), the inhibition was 7.89% (inactive).

As for `OC(CNCC(c1ccc(Cl)cc1Cl)c1c[nH]c2ccccc12)c1ccccc1` (configuration not stated), the inhibition is 5.5% (inactive).

For the molecule `CC[C@]12C(=O)N(C)C[C@H]([C@@H]3C(=O)N(Cc4ccccc4)C(=O)[C@@H]31)N2C(=O)c1ccc(Br)cc1`, the inhibition is 1.57% (inactive).

Regarding `CN(C)c1ccc(N=Nc2nc3ccccc3n2C)cc1`, the inhibition is -12.4% (inactive).

For `Cc1ccc(NCc2nc3ccccc3n2C)c(C)c1`, the inhibition was 1.58% (inactive).

On to `Cc1ccc(CNc2nc3ccccc3n2C)cc1`, for which the inhibition was -2.51% (inactive).

For the molecule `Cn1c(N=Nc2ccccc2)nc2ccccc21`, the inhibition was 3.98% (inactive).

Regarding `C=CCn1c(C(O)c2ccccc2)nc2ccccc21` (configuration not stated), the inhibition is -2.4% (inactive).

For `COC(=O)c1ccccc1NC(=O)c1cccc(NC(=O)C(C)C)c1`, the inhibition is -5.47% (inactive).

In the case of `Cc1ccc(Cl)c2c1NC(=O)C2(O)CC(=O)c1ccccc1O` (configuration not stated), the inhibition was 1.71% (inactive).

In the case of `Cc1nn(Cc2ccc(F)cc2)c(Cl)c1/C=N/NC(=O)c1cccnc1`, the inhibition is 3.93% (inactive).

Consider `CCCCNC(=O)C1CCCN1S(=O)(=O)c1cccc2nsnc12` (configuration not stated), for which the inhibition was -12.3% (inactive).

Consider `O=c1c2c(-c3ccccc3)csc2ncn1/N=C/c1c2ccccc2cc2ccccc12`, for which the inhibition is 5.97% (inactive).

`Cc1ccc(C=Nc2ccc(N(C)C)cc2)o1`: the inhibition was 22.3% (inactive).

With `CN(C)c1ccc(C=Nc2ccc(N(C)C)cc2)cc1`, the inhibition was 26.9% (inactive).

Turning to `CN1C(C(=O)NCCc2cccs2)CC2Cn3c(nc4cc5ccccc5cc43)C21` (configuration not stated), the inhibition is 1.77% (inactive).

With `CSc1cccc(CN2CCN(CCc3ccccc3)C(CCO)C2)c1` (configuration not stated), the inhibition was -1.46% (inactive).

Consider `O=C(c1cc(-c2ccccc2Cl)on1)N1CCN(C(=O)c2ccco2)CC1`, for which the inhibition was 9.97% (inactive).

Turning to `O=C(c1ccco1)N1CCN(C2=NS(=O)(=O)c3ccccc32)CC1`, the inhibition was -26.1% (inactive).

With `O=C(c1ccco1)N1CCN(CCCCN2C(=O)c3ccccc3C2=O)CC1`, the inhibition was -6.16% (inactive).

With `CN(CCO)c1cc(N2CCN(C(=O)c3ccco3)CC2)c2nonc2c1[N+](=O)[O-]`, the inhibition is -1.02% (inactive).

`COc1ccc(C)cc1-n1nnnc1SCc1csc(C)n1`: the inhibition is -0.01% (inactive).

On to `O=C(Cc1ccc2c(c1)OCCO2)Nc1cc(C(F)(F)F)ccc1N1CCOCC1`, for which the inhibition is -15.4% (inactive).

Take `O=C(CC(O)(CC(=O)OCc1ccccc1)C(=O)OCc1ccccc1)OCc1ccccc1`: the inhibition was 10.3% (inactive).

Regarding `O=C1/C(=C\c2cccc(O)c2O)SC(=S)N1Cc1ccccc1`, the inhibition is 11.5% (inactive).

On to `O=C1/C(=C/c2ccc(O)c([N+](=O)[O-])c2)SC(=S)N1Cc1ccccc1`, for which the inhibition is 8.28% (inactive).

Turning to `O=C(c1ccncc1)C12CN3CN(CN(C3)C1)C2`, the inhibition is -2.7% (inactive).

As for `COc1cc(/C=N\NC(=O)CN2CCOCC2)ccc1OCC(=O)Nc1ccc(C)c(C)c1`, the inhibition was 0.68% (inactive).

For `C/C(=N\N1CCN(Cc2ccc(Cl)cc2)CC1)c1ccc([N+](=O)[O-])cc1`, the inhibition is 1.56% (inactive).

Turning to `CC(c1ccccn1)C(C)(O)C(C)c1ccccn1` (configuration not stated), the inhibition was -2.07% (inactive).

Consider `CC(O)(Cc1ccccn1)Cc1ccccn1`, for which the inhibition was 3.66% (inactive).

`COc1ccccc1N1CCN(Cc2ccc(OC)c(OC)c2OC)CC1`: the inhibition is 0.22% (inactive).

With `COc1ccccc1N1CCN(Cc2cccc(OC)c2O)CC1`, the inhibition was 0.66% (inactive).

For `COc1ccccc1N1CCN(Cc2cc3c(cc2Br)OCCO3)CC1`, the inhibition was 3.4% (inactive).

On to `COc1ccccc1N1CCN(Cc2cccc(OC)c2OC)CC1`, for which the inhibition was -12% (inactive).

Turning to `Cc1onc(COc2ccccc2O)c1Br`, the inhibition is -2.44% (inactive).

`Cc1cccc(NC(=O)C2CCCN(S(=O)(=O)c3ccc4[nH]c(=O)ccc4c3)C2)n1` (configuration not stated): the inhibition is 5.77% (inactive).

On to `CC(C)C(NC(=O)c1ccc(C(C)(C)C)cc1)C(=O)NC1=NCCS1` (configuration not stated), for which the inhibition is 8.12% (inactive).

`c1cc(-c2ccncc2)ccn1`: the inhibition is -1.52% (inactive).

Regarding `Oc1cncc(-c2cccnc2)c1`, the inhibition was -6.57% (inactive).

For `c1cncc(-c2cnc3ccccc3c2)c1`, the inhibition is -4.39% (inactive).

Take `CN(C)c1ccc(-c2cc(O)c3ncccc3c2)cc1`: the inhibition is 21.2% (inactive).

Regarding `CC1(c2nnc(-c3ccc(Cl)cc3)o2)CC(c2c(Cl)cccc2Cl)=NO1` (configuration not stated), the inhibition is -2.35% (inactive).

`Cc1ccc(NC(=S)NCc2ccccc2)c(C)c1`: the inhibition was -7.15% (inactive).

Consider `O=C(Cc1ccccc1)Nc1cc(C(=O)c2ccccc2)ccc1N1CCOCC1`, for which the inhibition was -3.63% (inactive).

For `COc1ccc(C(=O)NCCNc2nc3ccc(C)cc3cc2C#N)cc1`, the inhibition is -6.86% (inactive).

Consider `CN(CC1CCCN(CCc2ccc(Cl)cc2)C1)C(=O)CC(F)(F)F` (configuration not stated), for which the inhibition was -8.18% (inactive).

As for `Cc1ccc(CNC(=O)C2CCC(=O)N(CCc3ccc(Cl)cc3)C2)s1` (configuration not stated), the inhibition was -10% (inactive).

For the molecule `COc1ccc(C(=O)NC(C)CCCC(C)(C)O)cc1OC1CCN(C(C)=O)CC1` (configuration not stated), the inhibition was -0.26% (inactive).

In the case of `Clc1ccc(-c2noc(COc3ccccc3)n2)cc1`, the inhibition is -0.74% (inactive).

With `C/C(=N/NC(=O)CNC(=O)c1ccccn1)c1ccc([N+](=O)[O-])cc1`, the inhibition was -5.71% (inactive).

On to `C/C(=N\NC(=O)C(c1ccccc1)c1ccccc1)c1ccccn1`, for which the inhibition was -11.5% (inactive).

Regarding `CCOc1ccc(C(=O)NCCN2CCCCC2)c(OCC)c1`, the inhibition was -19.7% (inactive).

For `Cc1ccc(NC(=O)CN(C)C(=O)c2ccc(NS(=O)(=O)c3ccc4[nH]c(=O)[nH]c4c3)cc2)cc1`, the inhibition was 2.9% (inactive).

For `O=C(COC(=O)C12CC3CC(CC(O)(C3)C1)C2)NC(=O)NCc1ccco1`, the inhibition is -3.4% (inactive).

In the case of `O=c1[nH]c(=S)[nH]c2scc(-c3ccc(Br)cc3)c12`, the inhibition was -20.7% (inactive).

Turning to `CCn1c(C)nc2cc(C(=O)N/N=C/c3cccc(OC)c3O)ccc21`, the inhibition was 5.9% (inactive).

With `CCn1c(C)nc2cc(C(=O)N/N=C/c3cccc(O)c3O)ccc21`, the inhibition was 0.31% (inactive).

Regarding `O=C(O)c1cc(-c2cccc3ccccc23)nc2ccccc12`, the inhibition was -1.69% (inactive).

Regarding `O=C(O)c1cc(-c2ccccc2)nc2ccccc12`, the inhibition is 1.29% (inactive).

As for `COc1ccc(C(=O)N2CCN(c3ncccn3)CC2)cc1[N+](=O)[O-]`, the inhibition was -14.3% (inactive).

Take `O=C(NC(=S)Nc1ccc2oc(-c3ccncc3)nc2c1)c1ccccc1F`: the inhibition is 1.17% (inactive).

Source of the values: PubChem BioAssay AID504329 (Southern Research Specialized Biocontainment Screening …, 2011).
